The source of these data is PubChem BioAssay AID602376 (Johns Hopkins Ion Channel Center, 2012).

Results with a measured potency or affinity are listed apart. Results filed as inconclusive are left out. Activity calls are given as the source filed them.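 How the source made its calls: active means raises choline transporter activity at one or more tested doses and gives a fitted dose-response curve; inconclusive means no clear call, values can overlap the other calls; inactive means no choline transporter activation at any dose, or no curve.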

The target of the test is High affinity choline transporter 1 (Homo sapiens) (UniProt Q9GZV3). Put plainly: CHT activators, dose response, cell-based, 10-point CRC, membrane potential dye (AID 602376). The settings on record: HEK293-CHT, choline-induced membrane potential dye, cells express CHT LV-AA mutant; series mostly up to 67 µM; percent activation: at the top concentration.
High affinity choline transporter 1 (Homo sapiens), sequence (Q9GZV3 whole entry, looked up): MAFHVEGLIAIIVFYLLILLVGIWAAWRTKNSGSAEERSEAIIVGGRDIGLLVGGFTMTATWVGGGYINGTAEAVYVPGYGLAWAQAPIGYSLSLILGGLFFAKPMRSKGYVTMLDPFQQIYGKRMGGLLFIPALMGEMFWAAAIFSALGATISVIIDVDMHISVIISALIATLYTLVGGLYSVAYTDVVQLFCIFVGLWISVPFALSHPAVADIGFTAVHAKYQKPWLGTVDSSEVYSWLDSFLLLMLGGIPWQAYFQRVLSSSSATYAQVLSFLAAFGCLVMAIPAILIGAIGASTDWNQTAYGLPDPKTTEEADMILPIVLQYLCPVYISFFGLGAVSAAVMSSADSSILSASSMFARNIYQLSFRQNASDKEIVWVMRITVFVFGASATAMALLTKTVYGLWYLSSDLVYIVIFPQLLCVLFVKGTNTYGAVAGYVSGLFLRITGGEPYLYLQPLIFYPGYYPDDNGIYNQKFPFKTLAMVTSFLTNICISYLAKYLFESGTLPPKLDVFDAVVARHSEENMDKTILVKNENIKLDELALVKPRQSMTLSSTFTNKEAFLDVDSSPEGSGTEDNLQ
Take `CCOC(=O)c1sc2nc(SCC#N)n(CCCN3CCCC3=O)c(=O)c2c1C`: the “percent activation” value is 0.97% (inactive). With `C=CCN1C(c2ccc(OCC)cc2)=CS/C1=C(\C#N)c1nnc2n1CCCCC2`, the “percent activation” value is 94.7% (inactive). For the compound `Cc1ccc(S(=O)(=O)c2nc(-c3ccco3)oc2SC(C)C)cc1`, the “percent activation” value is 67.7% (inactive). Take `Cc1ccccc1SCC(=O)Nc1cc(C(F)(F)F)ccc1N1CCOCC1`: the “percent activation” value was 68.4% (inactive). As for `Cn1c(=O)c2c(nc(CN3CCCCC3)n2CCc2ccccc2)n(C)c1=O`, the “percent activation” value is 46.7% (inactive). On to `COc1ccc(Br)cc1CN(C)C(=O)c1ccccc1OCc1c(C)noc1C`, for which the “percent activation” value is 92.1% (inactive). With `CCc1cccc(OCCn2nc(C(=O)O)c3ccccc3c2=O)c1`, the “percent activation” value is 64.3% (inactive).

In the case of `O=c1c2ccccc2n(CC(O)CN2CCOCC2)c2ccccc12` (stereo not drawn), the “percent activation” value is 44.9% (inactive).

`COc1ccccc1N(C(=O)c1ccco1)C(C(=O)NC1CCCC1)c1cccs1` (stereo not drawn): the “percent activation” value was 49.6% (inactive). In the case of `CCCCC(c1nnnn1C1CCCC1)N1CCN(C2CCCC2)CC1` (stereo not drawn), the “percent activation” value was 51.1% (inactive). Regarding `CC(C)CCOC(=O)/C(=C/c1ccco1)NC(=O)/C=C/c1ccccc1`, the “percent activation” value was 37.4% (inactive). With `NCCCC[C@H]1CN=C(N)N1CCCCC1CCCCC1` the figure was 24.9% (inactive); with `CC1(C)Cc2c(sc3nc4n(c(=N)c23)CCC4)CO1`, -7.72% (inactive). With `O=C(NC1CCCC1)C(c1ccsc1)N(Cc1ccco1)C(=O)Cc1cccs1` (stereo not drawn) the figure was 71.2% (inactive); with `CCc1ccc(CN(C)C(=O)CCc2nc3ccccc3n(-c3ccc(OC)cc3)c2=O)cc1`, 88.1% (inactive); with `CCCCn1c(N)c(N(CCOC)C(=O)c2ccc(COc3ccccc3)o2)c(=O)[nH]c1=O`, 56.5% (inactive). For the compound `CCCC(c1nnnn1Cc1ccco1)N1CCN(c2cc(Cl)ccc2C)CC1` (stereo not drawn), the “percent activation” value was 66% (inactive). On to `CCC(=O)N1CCN(c2ccccc2NC(=O)c2ccc([N+](=O)[O-])o2)CC1`, for which the “percent activation” value is 72% (inactive).
